Shown are actives, neighbours in structure and some others; about 10% of the full set was active somewhere.
LMNA splice mod: qHTS Assay for Modulators of Lamin A Splicing | Potency, µM (highest dose often 46.1 µM), usual class: inhibitors | 200,000 tested, 0.01% active | HeLa LMNA splicing GFP/RFP minigene ratio, 48 h; active = well fitted inhibition curve with a large enough effect in the signal ratio, with a control signal flat, not every such curve was filed as active; inconclusive = small, poorly fitted or top-dose-only effect, or effect the other way, or a change in a side signal; the % refers to the signal ratio
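S3 HeLa cells stably expressing lamin A-EGFP splicing minigene plus DsRed2, 600 cells/well, 48 h compound exposure at 37C. Laser-scanning cytometry; analysed as GFP (500-530 nm)/RFP (575-640 nm) total intensity ratio; 0.5% DMSO vehicle.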
ALDH1A1 inh: qHTS Assay for Inhibitors of Aldehyde Dehydrogenase 1 (ALDH1A1); Aldehyde dehydrogenase 1A1 (Homo sapiens), P00352; Purified ALDH1A1, NADH fluorescence, propionaldehyde substrate; Potency, µM (titrated, usually from 75.3 µM), hits mostly inhibitors; 220,000 tested, 7.3% active; AID 1030, 2008
Luc counter: Counterscreen for Luciferase (Kinase-Glo TM) Inhibition | 200,000 tested, 0.28% active | Potency, µM (doses to about 38.3 µM), actives largely listed as inhibitors | Kinase-Glo luciferase, ATP luminescence, 8 min | Luciferin 4-monooxygenase (Photuris pensylvanica), Q27757; active = well fitted inhibition curve with a large enough effect; inconclusive = small, poorly fitted or top-dose-only effect; note: nearly all actives have a fitted effect of over 60% in size
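Compound is pinned into ATP-containing buffer (10 uM ATP, imidazole pH 7.2, 7 mM MgCl2). Kinase-Glo luciferase reagent is then added. Light output is recorded following an 8-min room-temperature incubation.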
PNC inhibitor: High Content Assay for Compounds that inhibit the Assembly of the Perinucleolar Compartment; PC3M PTB-GFP, PNC prevalence imaging, 16 h; stronger effect = lower value; activity change (PNC), negative = inhibition, % at 10 µM; 140,000 tested, 3.1% active;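 active = readout at or below -70, meaning at least 70% loss of cells showing the perinucleolar compartment, a nuclear body marking cancer cells; inconclusive = readout between -30 and a set limit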
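Read-out is percentage of cells bearing a perinucleolar compartment, from automated 20x imaging of fixed, Hoechst-stained PC3M PTB-GFP cells. Cells were seeded 4 h, then exposed 16 h to compound (23 nl of library stock) in duplicate plates.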
HPGD block: qHTS Assay for Inhibitors of HPGD (15-Hydroxyprostaglandin Dehydrogenase). 15-hydroxyprostaglandin dehydrogenase [NAD(+)] (Homo sapiens), P15428. purified HPGD, NADH fluorescence kinetic, PGE2 substrate. Potency, µM, most hits filed as inhibitors. 150,000 tested, 4.3% active. AID 894, 2007
Target sequence (P15428 whole entry, looked up): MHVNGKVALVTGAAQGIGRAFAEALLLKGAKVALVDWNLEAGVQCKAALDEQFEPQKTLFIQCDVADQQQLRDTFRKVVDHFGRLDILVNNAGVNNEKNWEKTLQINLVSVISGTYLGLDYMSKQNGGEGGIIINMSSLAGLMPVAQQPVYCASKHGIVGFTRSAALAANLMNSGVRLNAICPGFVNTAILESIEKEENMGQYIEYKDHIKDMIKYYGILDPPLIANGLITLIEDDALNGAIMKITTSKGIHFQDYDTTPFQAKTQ
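20 nM HPGD preincubated 15 min at room temperature with compound in 50 mM Tris-HCl pH 8, 0.01% Tween 20. Started with 1 mM NAD+ and 30 uM prostaglandin E2; NADH fluorescence (360/450 nm) read 5 times over 30-s intervals, last minus first.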
Each line names hits and unclear results; the compound was inactive in the other large screens. Unless noted, calls come from the whole dose curve; as a rule, active = well fitted inhibition curve with a large enough effect (not every such curve was filed as active); inconclusive = small, poorly fitted or top-dose-only effect, or another doubt; inactive = no such curve, though single readings can be large or run the other way.

O=C(CCN1C(=O)/C(=C/C=C/c2ccccc2)SC1=S)Nc1cccnc1	PNC inhibitor -108
C#CCCCO/N=C1/[C@H]2O[C@@H]2[C@@H](O)[C@H]2[C@H]1CCn1c(=O)n([C@@H](CC)c3ccccc3)c(=O)n12	none (no result: LMNA splice mod, Luc counter, PNC inhibitor, HPGD block)
COc1ccc(CN(CC2CCCO2)C(=O)c2cc3sccc3n2C)c(OC)c1 (stereo not drawn)	ALDH1A1 inh 11µM (no result: LMNA splice mod, PNC inhibitor, HPGD block)
O=C1C=CC(=O)N1c1ccc(Sc2ccc([N+](=O)[O-])cc2)cc1	ALDH1A1 inh 0.79µM (no result: LMNA splice mod, Luc counter, PNC inhibitor, HPGD block)
COc1cc(/C=C/C(=O)c2ccc(C)cc2)ccc1OCC#N	LMNA splice mod inconclusive, ALDH1A1 inh 12.6µM, PNC inhibitor inconclusive
Cc1cc(SCC(=O)NCCC2=CCCCC2)nc2ccccc12	HPGD block 25µM
CC(C)Cn1c(N)c(C(=O)COC(=O)c2ccccc2F)c(=O)n(C)c1=O	LMNA splice mod inconclusive (no result: PNC inhibitor, HPGD block)
COC(=O)c1ccccc1NC(=O)CN1C(=O)c2ccccc2S1(=O)=O	ALDH1A1 inh 25µM, PNC inhibitor inconclusive
O=C(CSc1nnc(-c2c[nH]c3ccccc23)o1)c1ccc(-c2ccccc2)cc1	none
CCCCc1ccc(-c2csc(/C(C#N)=C\c3ccco3)n2)cc1	PNC inhibitor -111
Cc1cc(=O)oc(C)c1C(=O)OCC(=O)c1ccc2ccccc2c1	ALDH1A1 inh inconclusive, HPGD block inconclusive
Cc1ccc(NC(=O)CCCc2ccccc2)nc1	LMNA splice mod inconclusive (no result: PNC inhibitor, HPGD block)
CCOc1ccc2nc(SC3CC(=O)N(c4ccc(C)cc4)C3=O)sc2c1 (stereo not drawn)	ALDH1A1 inh 2.24µM
CNS(=O)(=O)c1cccc(C(=O)OCC(=O)Nc2sc3c(c2C#N)CCCCC3)c1	ALDH1A1 inh 25µM (no result: Luc counter, HPGD block)
COc1ccc(OC)c(NC(=O)C2=C(C)C(=O)OC23CCCCCC3)c1	none (no result: ALDH1A1 inh, Luc counter, PNC inhibitor, HPGD block)
CCCCn1c(=O)c2c(O)cc(=O)oc2c2ccccc21	ALDH1A1 inh 16µM, PNC inhibitor inconclusive
COc1cccc(/C=N/N2C(=O)CSC2=S)c1O	LMNA splice mod inconclusive, ALDH1A1 inh 7.08µM, PNC inhibitor inconclusive, HPGD block 25.1µM
O=C(O)c1cn(-c2ccc(F)cc2)c2cc(N3CCNCC3)c(F)cc2c1=O	LMNA splice mod inconclusive, ALDH1A1 inh inconclusive, HPGD block inconclusive (no result: PNC inhibitor)
Nc1c(N2CCCCC2)c(=O)[nH]c(=O)n1-c1ccccc1	PNC inhibitor -84
CC1CCCN(C(C(=O)NC2CCCCC2)c2cc3c(cc2[N+](=O)[O-])OCO3)C1 (stereo not drawn)	HPGD block 32µM
CC(C)(CO)[C@H](O)C(=O)NCCC(=O)O	none (no result: PNC inhibitor)
O=C(NCc1cccnc1)c1cc(Sc2cccc(Cl)c2)nc2ccccc12	LMNA splice mod inconclusive, ALDH1A1 inh 11µM
COc1cccc2sc(N(Cc3cccnc3)C(=O)C3COc4ccccc4O3)nc12 (stereo not drawn)	none (no result: ALDH1A1 inh, Luc counter, PNC inhibitor, HPGD block)
N#Cc1c(NC(=O)CSc2nnc(-c3ccncc3)n2CC2CCCO2)sc2c1CCCC2 (stereo not drawn)	LMNA splice mod inconclusive, ALDH1A1 inh inconclusive
COc1ccc(NC(=S)NCc2ccco2)cc1	none
COc1ccc(C(=O)NCCN2CCOCC2)c(OC)c1	LMNA splice mod inconclusive (no result: PNC inhibitor, HPGD block)
CC(/C=N/NC(=O)c1sc(N)nc1C)=C\c1ccccc1	ALDH1A1 inh inconclusive (no result: PNC inhibitor, HPGD block)
CN(C)c1ccc(C(CNC(=O)c2ccc(C(C)(C)C)cc2)N2CCCC2)cc1 (stereo not drawn)	none (no result: ALDH1A1 inh, Luc counter, PNC inhibitor, HPGD block)
Cc1ccc(N2C(=O)CC(Sc3ccccc3C(=O)O)C2=O)c([N+](=O)[O-])c1 (stereo not drawn)	LMNA splice mod inconclusive, ALDH1A1 inh 2µM (no result: PNC inhibitor, HPGD block)
COc1ccc(-n2[nH]c(C)cc2=O)cc1	LMNA splice mod inconclusive, ALDH1A1 inh 3.2µM, PNC inhibitor inconclusive

Assay outcomes as filed in PubChem BioAssay.
